Records with an inconclusive call do not appear. Activity calls are given as the source filed them. Unless noted, calls follow the shape of the full dose curve.
% is scaled to controls: 0 for no effect and ±100 for the full control effect.

System in one assay: not listed separately
The assay is described as follows: cAMP Responsive Elements (CRE) small molecule agonists, cell-based qHTS assay (AID 1963590). The conditions noted are these: CRE-bla HEK293T, beta-lactamase FRET ratio, 3 h; series mostly up to 92.4 µM; activation: at the top concentration. In a few lines:
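Beta-lactamase reporter readout: LiveBLAzer B/G FRET substrate, 2 h at room temperature, added after 3 h compound treatment of CRE-bla HEK 293T cells at 37 C/5% CO2.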
In general terms: In qHTS, concentration-response curves come from the screen itself.
Take `CCCCCCCCP(=O)(O)O`: the “activation” value was 0.465% (inactive).
Still for that read-out and setting: the same measure for `c1ccc2c(c1)CCNC2`: -1.49% (inactive); for `Nc1cc(Cl)ccc1Cl`: 0.0238% (inactive); for `Clc1cccc(N2CCNCC2)c1`: -1.39% [at 42.5 µM] (inactive).
Still for that read-out and setting: the same measure for `N#Cc1c(Cl)cccc1Cl`: 0.891% (inactive); for `COc1ccc(CN2CCNCC2)c(OC)c1OC`: -0.0451% [at 42.5 µM] (inactive).
`CC(Cc1ccccc1)N(C)Cc1ccco1` (stereo not drawn): the “activation” value is -0.48% [at 42.5 µM] (inactive).
For `ClCC(Cl)Cl`, the “activation” value was -0.968% (inactive).
On the same count and under the same terms, the same measure for `CC[C@@H](CO)NC(=O)[C@@H]1C=C2c3cccc4c3c(cn4C)C[C@H]2N(C)C1`: 1.05% [at 42.5 µM] (inactive); for `CC1NCCOC1c1ccccc1` (stereo not drawn): 0.0258% [at 42.5 µM] (inactive); for `O=C(Cc1ccccc1)OCCc1ccccc1`: 3.59% (inactive).
On the same count and under the same terms, as for `COc1ccc(C(=O)N2CCCC2=O)cc1`, the figure is 0.258% [at 42.5 µM] (inactive); as for `ClCCCN1CCN(c2cccc(Cl)c2)CC1`, -2.35% [at 42.5 µM] (inactive).
Same read-out and setting: as for `C=CCC1([C@H](C)CCC)C(=O)NC(=O)NC1=O`, the figure is 0.1% (inactive).
With `CCN(C(C)=O)c1cccc(-c2ccnc3c(C#N)cnn23)c1`, the “activation” value was -0.479% [at 42.5 µM] (inactive).
With `CCCN1CCC[C@@H]2Cc3[nH]ncc3C[C@H]21`, the “activation” value is 17% [at 42.5 µM] (inactive).
Regarding `CC#Cc1cc(C)nc(Nc2ccccc2)n1`, the “activation” value is -0.463% (inactive).
Same read-out and setting: the same measure for `BrCCCCBr`: -0.798% (inactive).
Still for that read-out and setting: as for `O=c1[nH]oc2c1CCNC2`, the figure is -0.146% [at 42.5 µM] (inactive); as for `O=C1OC(CCN2CCCCC2)OC1(c1ccccc1)c1ccccc1` (stereo not drawn), 0.547% [at 42.5 µM] (inactive).
The same measure, in the same setting: as for `N[C@@H](Cc1ccc(Oc2cc(I)c(O)c(I)c2)c(I)c1)C(=O)O`, the figure is -0.28% [at 42.5 µM] (inactive); as for `O=S1(=O)OC(c2cc(Br)c(O)c(Br)c2)(c2cc(Br)c(O)c(Br)c2)c2ccccc21`, 0.509% (inactive).
As to `[Cl][Sn]([Cl])([Cl])[Cl]`, the “activation” value is 3.37% (inactive).
Same read-out and setting: as for `O=[N+]([O-])c1ccc(CCl)cc1`, the figure is 0.21% (inactive); as for `O=C(CCCN1CCC(n2c(=O)[nH]c3ccccc32)CC1)c1ccc(F)cc1`, 5.83% [at 42.5 µM] (inactive).
Same read-out and setting: the same measure for `CC(C)NCC(O)c1ccc([N+](=O)[O-])cc1` (stereo not drawn): -0.67% [at 42.5 µM] (inactive); for `CC[C@@H](CO)NC(=O)[C@@H]1C=C2c3cccc4[nH]cc(c34)C[C@H]2N(C)C1`: 2.79% [at 42.5 µM] (inactive).
On the same count and under the same terms, the same measure for `CC(Cl)(Cl)Cl`: -0.064% (inactive); for `CCOC(=O)CC(=O)CCl`: -2.57% (inactive); for `CNC(C)Cc1ccccc1OC` (stereo not drawn): -0.519% [at 42.5 µM] (inactive).
As to `ClCc1cccc(Cl)c1`, the “activation” value was -0.848% [at 42.5 µM] (inactive).
Turning to `CC1=C2C[C@H]3[C@@H](CC=C4C[C@@H](O)CC[C@@]43C)[C@@H]2CC[C@]12O[C@@H]1C[C@H](C)CN[C@H]1[C@H]2C`, the “activation” value was 0.669% [at 42.5 µM] (inactive).

System in another assay: not listed separately
As to the kind of experiment: cAMP Responsive Elements (CRE) small molecule antagonists, cell-based qHTS assay (AID 1963591; active = well fitted inhibition curve with a large enough effect in the signal ratio in the repeat runs, not every such curve was filed as active; the % refers to the signal ratio). The conditions noted are these: CRE-bla HEK293T, beta-lactamase FRET ratio; series mostly up to 92.4 µM; activity change, negative = inhibition: at the top concentration. The procedure, abridged: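 HEK293T CRE-bla; 18 h preincubation; compound pin-transfer; NKH477 0.25 uM final, 3 h, 37 C; LiveBLAzer FRET substrate 2 h RT.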
With `CCCCCCCCP(=O)(O)O`, the “activity change, negative = inhibition” value is 6.66% (inactive).
With `Nc1cc(Cl)ccc1Cl`, the “activity change, negative = inhibition” value was -6.72% (inactive).
Still for that read-out and setting: the same measure for `Clc1cccc(N2CCNCC2)c1`: -4.46% [at 42.4 µM] (inactive); for `N#Cc1c(Cl)cccc1Cl`: -15.8% (inactive); for `COc1ccc(CN2CCNCC2)c(OC)c1OC`: 0.0503% [at 42.4 µM] (inactive).
The same measure, in the same setting: the same measure for `CC(Cc1ccccc1)N(C)Cc1ccco1` (stereo not drawn): 0.723% [at 42.4 µM] (inactive).
Same read-out and setting: as for `ClCC(Cl)Cl`, the figure is 1.6% (inactive).
Turning to `CC[C@@H](CO)NC(=O)[C@@H]1C=C2c3cccc4c3c(cn4C)C[C@H]2N(C)C1`, the “activity change, negative = inhibition” value was 6.53% [at 42.4 µM] (inactive).
As for `CC1NCCOC1c1ccccc1` (stereo not drawn), the “activity change, negative = inhibition” value is 9.48% [at 42.4 µM] (inactive).
On the same count and under the same terms, the same measure for `O=C(Cc1ccccc1)OCCc1ccccc1`: -13.3% (inactive); for `O=C(Cl)c1ccc(Cl)cc1`: -11.5% (inactive).
As to `COc1ccc(C(=O)N2CCCC2=O)cc1`, the “activity change, negative = inhibition” value is -1.61% [at 42.4 µM] (inactive).
Regarding `ClCCCN1CCN(c2cccc(Cl)c2)CC1`, the “activity change, negative = inhibition” value is 1.55% [at 42.4 µM] (inactive).
On the same count and under the same terms, as for `C=CCC1([C@H](C)CCC)C(=O)NC(=O)NC1=O`, the figure is 0.616% (inactive); as for `ClC(Cl)=C(Cl)Cl`, 3.8% (inactive).
Regarding `CCCN1CCC[C@@H]2Cc3[nH]ncc3C[C@H]21`, the “activity change, negative = inhibition” value was -3.5% [at 42.4 µM] (inactive).
In the case of `O=C1OC(CCN2CCCCC2)OC1(c1ccccc1)c1ccccc1` (stereo not drawn), the “activity change, negative = inhibition” value was 14.7% [at 42.4 µM] (inactive).
Still for that read-out and setting: as for `N[C@@H](Cc1ccc(Oc2cc(I)c(O)c(I)c2)c(I)c1)C(=O)O`, the figure is 1.82% [at 42.4 µM] (inactive); as for `O=S1(=O)OC(c2cc(Br)c(O)c(Br)c2)(c2cc(Br)c(O)c(Br)c2)c2ccccc21`, 18% (inactive); as for `[Cl][Sn]([Cl])([Cl])[Cl]`, -11.9% (inactive).
The same measure, in the same setting: as for `O=[N+]([O-])c1ccc(CCl)cc1`, the figure is 1.56% (inactive).
For `CC(C)NCC(O)c1ccc([N+](=O)[O-])cc1` (stereo not drawn), the “activity change, negative = inhibition” value is 3.95% [at 42.4 µM] (inactive).
Take `CC(C(O)c1ccccc1)N(C)C/C=C/c1ccccc1` (stereo not drawn): the “activity change, negative = inhibition” value was 18.1% [at 42.4 µM] (inactive).
On to `CC[C@@H](CO)NC(=O)[C@@H]1C=C2c3cccc4[nH]cc(c34)C[C@H]2N(C)C1`, for which the “activity change, negative = inhibition” value was 6.58% [at 42.4 µM] (inactive).
Take `CC(Cl)(Cl)Cl`: the “activity change, negative = inhibition” value was -4.41% (inactive).
As for `CCOC(=O)CC(=O)CCl`, the “activity change, negative = inhibition” value was -2.2% (inactive).
On the same count and under the same terms, as for `CNC(C)Cc1ccccc1OC` (stereo not drawn), the figure is -0.291% [at 42.4 µM] (inactive); as for `CC(C)NCC(O)c1ccccc1Cl` (stereo not drawn), 18.2% [at 42.4 µM] (inactive).
On the same count and under the same terms, as for `CCN(CC)CCOC(=O)C(C)(c1ccccc1)c1ccccc1`, the figure is 10.1% [at 42.4 µM] (inactive).
For the compound `ClCc1cccc(Cl)c1`, the “activity change, negative = inhibition” value is -4.74% [at 42.4 µM] (inactive).
With `CC1=C2C[C@H]3[C@@H](CC=C4C[C@@H](O)CC[C@@]43C)[C@@H]2CC[C@]12O[C@@H]1C[C@H](C)CN[C@H]1[C@H]2C`, the “activity change, negative = inhibition” value is 12.1% [at 42.4 µM] (inactive).
Turning to `CC(C)[C@H](C(=O)OC(C#N)c1cccc(Oc2ccccc2)c1)c1ccc(OC(F)F)cc1` (stereo partly drawn), the “activity change, negative = inhibition” value is -18.1% (inactive).

The target of another assay is Beta-2 adrenergic receptor (Homo sapiens) (UniProt P07550). As to the kind of experiment: Adrenergic beta2 receptor (ADRB2) small molecule antagonists, cell-based qHTS assay (AID 1963592). Also: nearly all actives have a fitted effect of over 50% in size. Also: potency is read from the fitted curve at half-maximal effect. The conditions noted are these: CHO-ADRB2 cells, isoproterenol-stimulated cAMP HTRF ratio, 0.5 h; series mostly up to 92.4 µM; activity change, negative = inhibition: at the top concentration. In a few lines: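 Assay format: CHO-ADRB2 cells, 18-20hr seeding at 37C/5% CO2, then compound plus 1nM isoproterenol agonist mix for 0.5hr RT. Homogeneous time-resolved fluorescence cAMP detection after 1hr, expressed as 665/615 nm ratio.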
Sequence of Beta-2 adrenergic receptor (Homo sapiens) (P07550 whole entry, looked up): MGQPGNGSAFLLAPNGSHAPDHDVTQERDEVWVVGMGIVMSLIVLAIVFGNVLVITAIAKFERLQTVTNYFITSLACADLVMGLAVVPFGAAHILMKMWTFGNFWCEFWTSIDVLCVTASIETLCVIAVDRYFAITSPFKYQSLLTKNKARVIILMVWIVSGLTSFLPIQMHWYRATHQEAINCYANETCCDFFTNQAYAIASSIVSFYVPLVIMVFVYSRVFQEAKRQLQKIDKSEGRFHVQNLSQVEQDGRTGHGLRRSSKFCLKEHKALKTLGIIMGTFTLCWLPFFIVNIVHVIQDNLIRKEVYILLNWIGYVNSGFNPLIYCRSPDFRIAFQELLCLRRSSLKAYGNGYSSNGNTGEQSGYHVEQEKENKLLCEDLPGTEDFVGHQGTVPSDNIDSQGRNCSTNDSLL
Turning to `CCCCCCCCP(=O)(O)O`, the “activity change, negative = inhibition” value was 10.2% (inactive).
The same measure, in the same setting: the same measure for `c1ccc2c(c1)CCNC2`: -3.86% (inactive); for `Nc1cc(Cl)ccc1Cl`: -0.369% (inactive); for `N#Cc1c(Cl)cccc1Cl`: -4.82% (inactive).
On the same count and under the same terms, as for `COc1ccc(CN2CCNCC2)c(OC)c1OC`, the figure is 4.05% [at 42.5 µM] (inactive); as for `CC(Cc1ccccc1)N(C)Cc1ccco1` (stereo not drawn), 5.1% [at 42.5 µM] (inactive); as for `ClCC(Cl)Cl`, 1.88% (inactive).
Same read-out and setting: the same measure for `CC1NCCOC1c1ccccc1` (stereo not drawn): 2.85% [at 42.5 µM] (inactive); for `O=C(Cl)c1ccc(Cl)cc1`: 0.371% (inactive); for `COc1ccc(C(=O)N2CCCC2=O)cc1`: 0.686% [at 42.5 µM] (inactive).
Take `ClCCCN1CCN(c2cccc(Cl)c2)CC1`: the “activity change, negative = inhibition” value is -11.3% [at 42.5 µM] (inactive).
Still for that read-out and setting: as for `C=CCC1([C@H](C)CCC)C(=O)NC(=O)NC1=O`, the figure is 1.82% (inactive); as for `ClC(Cl)=C(Cl)Cl`, 1.25% (inactive).
As for `CCN(C(C)=O)c1cccc(-c2ccnc3c(C#N)cnn23)c1`, the “activity change, negative = inhibition” value is 0.241% [at 42.5 µM] (inactive).
The same measure, in the same setting: the same measure for `CCCN1CCC[C@@H]2Cc3[nH]ncc3C[C@H]21`: 4.37% [at 42.5 µM] (inactive); for `BrCCCCBr`: -16.9% (inactive).
On the same count and under the same terms, the same measure for `O=c1[nH]oc2c1CCNC2`: 2.57% [at 42.5 µM] (inactive).
Same read-out and setting: the same measure for `N[C@@H](Cc1ccc(Oc2cc(I)c(O)c(I)c2)c(I)c1)C(=O)O`: 6.78% [at 42.5 µM] (inactive).
In the case of `O=[N+]([O-])c1ccc(CCl)cc1`, the “activity change, negative = inhibition” value was 0.212% (inactive).
Turning to `COc1cc(CC#N)cc(OC)c1OC`, the “activity change, negative = inhibition” value is 6.37% [at 42.5 µM] (inactive).
As to `CC(C)NCC(O)c1ccc([N+](=O)[O-])cc1` (stereo not drawn), the Potency was 5.96 µM (active).
`CC(Cl)(Cl)Cl`: the “activity change, negative = inhibition” value is -5.71% (inactive).
In the case of `CCOC(=O)CC(=O)CCl`, the “activity change, negative = inhibition” value is 4.69% (inactive).
On the same count and under the same terms, as for `CNC(C)Cc1ccccc1OC` (stereo not drawn), the figure is -4.28% [at 42.5 µM] (inactive); as for `CC(C)NCC(O)c1ccccc1Cl` (stereo not drawn), 1.87% [at 42.5 µM] (inactive).
With `CCN(CC)CCOC(=O)C(C)(c1ccccc1)c1ccccc1`, the “activity change, negative = inhibition” value was -0.0098% [at 42.5 µM] (inactive).
Still for that read-out and setting: as for `ClCc1cccc(Cl)c1`, the figure is -0.727% [at 42.5 µM] (inactive); as for `CC1=C2C[C@H]3[C@@H](CC=C4C[C@@H](O)CC[C@@]43C)[C@@H]2CC[C@]12O[C@@H]1C[C@H](C)CN[C@H]1[C@H]2C`, 1.41% [at 42.5 µM] (inactive).
Same read-out and setting: the same measure for `CC(C)[C@H](C(=O)OC(C#N)c1cccc(Oc2ccccc2)c1)c1ccc(OC(F)F)cc1` (stereo partly drawn): -0.431% (inactive).

The values above are taken from PubChem BioAssay (Tox21).
